Data: PubChem BioAssay (NCI)
This is part of a sample that, as a whole, favours compounds with a hit. Of some 79,000 tested, about 15% had one in any assay. Activity calls are given as the source filed them. No stated cut-off is given here; in the data, active means growth inhibition above about 70%; inactive means the rest.

Key:
[1] = NCI Yeast Anticancer Drug Screen. Data for the rad50 strain (AID 155);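 further: 0% = growth of vehicle-only cultures of the same strain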; settings: S. cerevisiae rad50 strain growth inhibition, hits give high values
Method in brief: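 A DNA repair-deficient yeast mutant serves as the test organism; compound-induced growth inhibition is calculated against vehicle-treated cells.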

[2] = NCI Yeast Anticancer Drug Screen. Data for the mec2-1 strain (AID 157); settings: S. cerevisiae mec2-1 strain, hits give high values
Method in brief: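 mec2-1 yeast strain, carrying an alteration in DNA damage repair or cell cycle control, was exposed to compounds; growth inhibition was measured relative to vehicle-treated controls.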

[3] = NCI Yeast Anticancer Drug Screen. Data for the sgs1 mgt1 strain (AID 161);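 further: 0% = growth of cultures given vehicle only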; settings: S. cerevisiae sgs1 mgt1 strain, hits give high values
Method in brief: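 Growth of a repair-deficient yeast mutant was monitored after compound treatment and expressed as inhibition relative to vehicle-treated cultures.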

[4] = NCI Yeast Anticancer Drug Screen. Data for the cln2 rad14 strain (AID 165);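 further: 0% = growth equal to vehicle treated cultures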; settings: S. cerevisiae cln2 rad14 strain, hits give high values
Method in brief: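 Yeast carrying cln2 and rad14 alterations (cell cycle control and DNA damage repair) were exposed to compounds. Growth inhibition was measured against vehicle-treated controls.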

[5] = NCI Yeast Anticancer Drug Screen. Data for the bub3 strain (AID 167); settings: S. cerevisiae bub3 mutant strain, hits give high values
Method in brief: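 Inhibition values come from growth of compound-treated mutant yeast normalised to vehicle-treated controls.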

[6] = NCI Yeast Anticancer Drug Screen. Data for the mlh1 rad18 strain (AID 175); settings: S. cerevisiae mlh1 rad18 strain growth inhibition, hits give high values
Method in brief: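 Growth inhibition of the yeast strain was measured after compound exposure and expressed relative to vehicle-treated controls. The strain carries defined defects in DNA damage repair.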

[7] = at 5.0 µM (retest, dose inferred, filed as 0.5)
[8] = at 50.0 µM (retest, dose inferred, filed as 5.0)

Measured: growth inhibition

O=[N+]([O-])c1ccc(N/N=C/c2cccnc2)cc1
inactive: [1]; [7] 20% | [1]; [8] 49% | [1]; at 50.0 µM 66.4% | [2]; [7] -5% | [2]; [8] 6% | [2]; at 50.0 µM -12.1% | [3]; [7] 1% | [3]; [8] 26% | [3]; at 50.0 µM 60.1% | [4]; [7] 3% | [4]; [8] 15% | [4]; at 50.0 µM -0.05% | [5]; [7] 3% | [5]; [8] 44% | [5]; at 50.0 µM 29.4% | [6]; [7] 9% | [6]; [8] 26% | [6]; at 50.0 µM 45.5%

CCCCCCCCCc1cc(O)c(O)cc1CCCCCCCCC
active: [1]; [8] 80% | [4]; [8] 86% | [5]; [8] 79%
inactive: [1]; [7] -8% | [1]; at 50.0 µM 22.4% | [2]; [7] -13% | [2]; [8] 68% | [2]; at 50.0 µM 25.2% | [3]; [7] -7% | [3]; [8] 42% | [3]; at 50.0 µM 42.9% | [4]; [7] -23% | [4]; at 50.0 µM 54.1% | [5]; [7] -12% | [5]; at 50.0 µM 22.4% | [6]; [7] -2% | [6]; [8] 66% | [6]; at 50.0 µM 1.65%

O=C1c2ccccc2C2(O)c3cc4ccccc4cc3OC12O (stereo not given)
active: [6]; at 50.0 µM 72.7%
inactive: [1]; [7] -7% | [1]; [8] 41% | [1]; at 50.0 µM 52.2% | [2]; [7] -15% | [2]; [8] 19% | [2]; at 50.0 µM 52.2% | [3]; [7] -16% | [3]; [8] 6% | [3]; at 50.0 µM 43% | [4]; [7] -10% | [4]; [8] 44% | [4]; at 50.0 µM 37% | [5]; [7] -6% | [5]; [8] 59% | [5]; at 50.0 µM 44% | [6]; [7] -24% | [6]; [8] 55%

c1cc[c]([Sn]([S]c2ccccn2)([c]2ccccc2)[c]2ccccc2)cc1
active: [1]; [7] 100% | [1]; [8] 99% | [1]; at 50.0 µM 99.5% | [2]; [7] 100% | [2]; [8] 99% | [2]; at 50.0 µM 99.5% | [3]; [7] 99% | [3]; [8] 99% | [3]; at 50.0 µM 99.1% | [4]; [7] 99% | [4]; [8] 99% | [4]; at 50.0 µM 97% | [5]; [7] 96% | [5]; [8] 99% | [5]; at 50.0 µM 99.2% | [6]; [7] 99% | [6]; [8] 99% | [6]; at 50.0 µM 99.2%

O=C1C(=O)C(Br)(c2ccccc2)C(=O)C1c1ccccc1 (stereo not given)
active: [2]; at 50.0 µM 71.4% | [4]; [8] 72% | [4]; at 50.0 µM 93.8% | [5]; [7] 85% | [5]; [8] 97% | [5]; at 50.0 µM 97.7% | [6]; at 50.0 µM 97.7%
inactive: [1]; [7] -16% | [1]; [8] 4% | [1]; at 50.0 µM 52.5% | [2]; [7] -22% | [2]; [8] 2% | [3]; [7] -19% | [3]; [8] 8% | [3]; at 50.0 µM 13.2% | [4]; [7] -2% | [6]; [7] 7% | [6]; [8] 20%

CCCCCCCCCCCCCCC(O)C(=O)O (stereo not given)
active: [2]; at 50.0 µM 88.1% | [5]; at 50.0 µM 96.4% | [6]; at 50.0 µM 73.5%
inactive: [1]; [7] -6% | [1]; [8] -27% | [1]; at 50.0 µM 68.7% | [2]; [7] -2% | [2]; [8] -31% | [3]; [7] -7% | [3]; [8] -33% | [3]; at 50.0 µM 33% | [4]; [7] -1% | [4]; [8] -42% | [4]; at 50.0 µM 11.4% | [5]; [7] -1% | [5]; [8] -28% | [6]; [7] -2% | [6]; [8] -27%

CC(C)c1cc(O)c2c(c1O)C1CC3C(C)(C)CCC[C@]23C(=O)O1 (stereo not given in full)
inactive: [1]; [7] 1% | [1]; [8] 49% | [2]; [7] 9% | [3]; [7] -5% | [4]; [7] 4% | [4]; [8] 61% | [5]; [7] 1% | [5]; [8] 64% | [6]; [7] 3% | [6]; [8] 68%
active: [1]; at 50.0 µM 92.5% | [2]; [8] 82% | [2]; at 50.0 µM 95% | [3]; [8] 76% | [3]; at 50.0 µM 92% | [4]; at 50.0 µM 88.2% | [5]; at 50.0 µM 94.7% | [6]; at 50.0 µM 96.2%

O=C(O)CC(C(=O)O)C(c1cccc2ccccc12)c1cccc2ccc3ccccc3c12 (stereo not given)
inactive: [1]; [7] 6% | [2]; [7] 5% | [3]; [7] -5% | [4]; [7] 4% | [5]; [7] 4% | [6]; [7] 7%
active: [1]; [8] 98% | [1]; at 50.0 µM 98.3% | [2]; [8] 99% | [2]; at 50.0 µM 98.2% | [3]; [8] 99% | [3]; at 50.0 µM 98.3% | [4]; [8] 98% | [4]; at 50.0 µM 98.7% | [5]; [8] 99% | [5]; at 50.0 µM 98.7% | [6]; [8] 99% | [6]; at 50.0 µM 97.8%

CCOC(=O)C(Cc1ccc(O)c(C=O)c1)NC(C)=O (stereo not given)
inactive: [1]; [7] -13% | [1]; [8] 7% | [1]; at 50.0 µM -19.7% | [2]; [7] -9% | [2]; [8] 20% | [2]; at 50.0 µM -7.45% | [3]; [7] -22% | [3]; [8] 2% | [3]; at 50.0 µM 0.3% | [4]; [7] 3% | [4]; [8] 39% | [4]; at 50.0 µM -8.75% | [5]; [7] -1% | [5]; [8] 3% | [5]; at 50.0 µM 0.05% | [6]; [7] -7% | [6]; [8] -10% | [6]; at 50.0 µM -1.55%

CC(C)C(=O)[O][Bi]([c]1ccccc1)[c]1ccccc1
inactive: [1]; [7] 13% | [2]; [7] 7% | [3]; [7] -32% | [4]; [7] 9% | [5]; [7] 11% | [6]; [7] 15%
active: [1]; [8] 92% | [1]; at 50.0 µM 82% | [2]; [8] 78% | [2]; at 50.0 µM 87.2% | [3]; [8] 93% | [3]; at 50.0 µM 87.5% | [4]; [8] 90% | [4]; at 50.0 µM 85.6% | [5]; [8] 93% | [5]; at 50.0 µM 84.5% | [6]; [8] 88% | [6]; at 50.0 µM 91%
